High-throughput results as filed in PubChem BioAssay.
Rtt109 Vps75: C. albicans Rtt109 histone acetyltransferase inhibition. inhibition, % at 34.9 µM. purified Rtt109/Vps75, ThioGlo CoA-SH fluorescence, 4 h. AID 540336. Q5AAJ8. actives 0.16% (n = 330,000);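 active = inhibition of at least 50% in every replicate; inconclusive = best replicate reaches 50% inhibition but some replicates fall short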
Target sequence (Q5AAJ8 whole entry, looked up): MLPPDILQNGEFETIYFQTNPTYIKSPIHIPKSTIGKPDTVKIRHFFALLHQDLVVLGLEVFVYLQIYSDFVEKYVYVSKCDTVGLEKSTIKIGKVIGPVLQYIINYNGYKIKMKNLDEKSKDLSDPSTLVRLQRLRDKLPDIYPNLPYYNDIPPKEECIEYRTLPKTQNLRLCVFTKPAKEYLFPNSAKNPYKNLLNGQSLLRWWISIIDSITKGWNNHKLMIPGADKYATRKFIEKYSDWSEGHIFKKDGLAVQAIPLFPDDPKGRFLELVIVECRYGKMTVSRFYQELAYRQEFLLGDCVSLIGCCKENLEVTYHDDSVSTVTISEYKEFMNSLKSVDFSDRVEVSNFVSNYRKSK
PglD DTNB: blocks C. jejuni PglD acetyltransferase activity; purified PglD enzyme, DTNB colorimetric CoA detection; inhibition, % at 12.5 µM; actives 0.098% (n = 360,000); in the data active = inhibition above about 16%, passing the limit was not always enough; inconclusive = no clear call, values can overlap the other calls
Glyco luc inh: N-linked glycosylation inhibition; D54 ERlucT glycosylation luciferase reporter, 24 h; percent of 100 nM tunicamycin response; reporter increase, % at 12.5 µM; actives 0.23% (n = 360,000); AID 588692;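 active = mean luciferase reporter signal, scaled so untreated is 0 and the glycosylation-blocking control 100, at or above a set limit in every replicate; inconclusive = mean reaches the limit but not every replicate does; inactive = mean below the limit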;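 note: luciferase carries N-glycosylation sites so blocking glycosylation raises the light; 0% = median of neutral control wells and 100% = median of 100 nM tunicamycin wells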
DENV2 CPE: inhibitors of DENV2 cytopathic effect | DENV2-infected cells, cytopathic effect rescue, plate reader | CPE inhibition, % at 9.99 µM | actives 1.7% (n = 350,000) | AID 651640; in the data active = CPE inhibition above about 20%, passing the limit was not always enough; inconclusive = no clear call, values can overlap the other calls; tested in BHK-21 cells;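 note: 0% = median of neutral control wells and 100% = median of positive control wells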
Active calls of the source: *; u = inconclusive; x = no result given; ! = not confirmed by another sample. This is one part of a sample in which hits are shown more often than they occur.

SMILES	Rtt109 Vps75	PglD DTNB	Glyco luc inh	DENV2 CPE
C[C@H](CO)N1C[C@H](C)[C@@H](CN(C)C(=O)CC2CC2)Oc2cc(C#CC(C)(C)O)ccc2S1(=O)=O	x	-1	x	2
C[C@@H]1CCCCO[C@H](CN(C)S(=O)(=O)c2cn(C)cn2)[C@H](C)CN([C@@H](C)CO)C(=O)c2cc(NS(=O)(=O)c3ccc(Cl)cc3)ccc2O1	x	3	x	-6
COc1cc2nc(NC(=O)c3ccccc3)[nH]c(=O)c2cc1OC	12	7	3	x
Cc1cccc(NC(=S)N2CCCCCC2)c1C	-13	-4	0	55*
Cc1ccc(S(=O)(=O)Nc2ccc3c(c2)CC(=O)N([C@@H](C)CO)C[C@@H](C)[C@@H](CN(C)S(=O)(=O)c2ccc(Cl)cc2)O3)cc1	x	1	x	-7
COc1ccc(S(=O)(=O)Nc2ccc3c(c2)CC(=O)N([C@@H](C)CO)C[C@H](C)[C@H](CN(C)C(=O)Nc2c(C)noc2C)O3)cc1	x	-1	x	11
CCC(=O)NC[C@@H]1[C@@H](c2ccc(-c3ccc(OC)cc3)cc2)[C@@H](CO)N1C(C)=O	x	x	x	42*
CN(C)c1ccc(C=c2c3ccccc3n3c2c2ccccc2[n+]3C)cc1	5	x	-4	-5
COCC(=O)N(C)C[C@H]1Oc2cc(C#CC(C)(C)O)ccc2S(=O)(=O)N([C@@H](C)CO)C[C@@H]1C	x	-6	x	-8
O=C(/C=C/c1ccc([N+](=O)[O-])s1)N1CCCCC1	x	x	39*	5
C[C@H](NC(=O)C[C@H]1C[C@H]2c3cc(NC(=O)CC4CC4)ccc3O[C@H]2[C@@H](CO)O1)c1ccccc1	x	-1	x	-1
Cc1ccc(S(=O)(=O)Nc2ccc3c(c2)CC(=O)N([C@H](C)CO)C[C@@H](C)[C@H](CN(C)Cc2ccc(Oc4ccccc4)cc2)O3)cc1	x	1	x	59*
Cc1noc(C)c1S(=O)(=O)Nc1ccc2c(c1)CC(=O)N([C@H](C)CO)C[C@H](C)[C@H](CN(C)Cc1ccc3c(c1)OCO3)O2	x	4	x	51*
CCOc1ccc(Nc2nc(N(C)c3ccccc3)nc(N)c2[N+](=O)[O-])cc1	-4	x	36*	-1
O=c1[nH]c(CSc2ncnc3sc(-c4ccccc4)cc23)nc2ccccc12	2	6	33*	1
Cc1ccc(S(=O)(=O)N(C)C[C@H]2Oc3ccc(NC(=O)CCC(F)(F)F)cc3CC(=O)N([C@H](C)CO)C[C@@H]2C)cc1	x	-2	x	-12
C[C@@H]1CCCCO[C@H](CN(C)C(=O)NC2CCCCC2)[C@H](C)CN([C@H](C)CO)C(=O)c2cc(NS(=O)(=O)c3ccc(F)cc3)ccc2O1	x	0	x	8
COc1cccc(-c2ccc3n(c2=O)C[C@H]2[C@H](CO)[C@@H](C(=O)NC4CCC4)[C@@H]3N2C)c1	x	6	x	5
COc1ccc2c3c([nH]c2c1)[C@H](CO)N(C(=O)Nc1cccc(F)c1)CC31CN(S(=O)(=O)c2ccccc2)C1	x	x	x	79*
COC(=O)c1ccc2nc(-c3ccc(F)cc3)c(Cc3ccccc3OC)n2c1	x	x	x	50*
C[C@H](CO)N1C[C@H](C)[C@H](CN(C)C(=O)C2CCOCC2)Oc2cc(C3=CCCC3)ccc2S1(=O)=O	x	0	x	-12
CCCCCCc1ccc(N2C[C@H](CCCCC)[C@@H](CC(=O)NCc3ccc(OC)cc3)C2=O)cc1	-18	-1	-3	95*
CN1CCN(C(=O)C[C@@H]2C[C@@H]3c4cc(NC(=O)C5CCOCC5)ccc4O[C@@H]3[C@@H](CO)O2)CC1	x	1	x	3
CCCCNC(=O)C1(C)CCN1C(=O)c1cc(-c2cccs2)oc1C (centres undefined)	x	-2	15	33*
Cc1cccc2sc(N(CCCN(C)C)C(=O)CN3C(=O)c4ccccc4C3=O)nc12	-2	x	0	-2
SMILES	Rtt109 Vps75	PglD DTNB	Glyco luc inh	DENV2 CPE
COc1ccc(C(=O)Nc2ccc(N3CCN(C(=O)c4cccs4)CC3)cc2)cc1Br	-6	-5	-5	u
COc1ccc2c(c1)c1nnc(SCC(=O)Nc3ccccc3F)nc1n2C	-1	1	2	51*
Cc1noc(C)c1NC(=O)N(C)C[C@@H]1Oc2c(NS(=O)(=O)c3ccccc3)cccc2C(=O)N([C@@H](C)CO)C[C@@H]1C	x	2	x	125*
COC(=O)[C@@H]1C[C@@H]2CC[C@@H](O)C[C@@H]2N1Cc1ccc(Cl)cc1	-5	5	0	-1
Cc1cccc(S(=O)(=O)N2CCCCN3[C@H](CO)[C@H](c4ccc(-c5ccccc5)cc4)[C@@H]3C2)c1	x	-2	x	-4
CS(=O)(=O)N1C[C@@H]2N[C@H](C1)[C@@H]2c1ccc(-c2ccccc2)cc1	x	x	x	100*
COc1cc(Cl)c(C)cc1NC(=O)CN1CCN(C(=O)C2CC2)CC1	2	1	28*	x
O=C(COc1ccc(F)cc1)Nc1ccc2c(c1)OCCO2	4	-178	-1	102*
O=C(NCc1ccccc1)[C@@H]1[C@@H](CO)[C@@H]2Cn3c(cccc3=O)[C@H]1N2Cc1ccccn1	x	0	x	40*
Cc1noc(C)c1CSc1nc2ccccc2c(=O)n1-c1ccccc1	-5	0	21	x
O=C(Nc1cccc(Cl)c1)N1[C@@H]2CNC[C@H]1C2c1ccc(-c2ccccc2)cc1 (some centres undefined)	x	x	x	67*!
COc1ccc(Br)cc1CN(C)C(C)C(=O)Nc1cccc(C(C)=O)c1 (centres undefined)	53*	x	-10	15
CCN(C[C@H]1[C@H](c2ccccc2)[C@H](CO)N1C(=O)COC)S(C)(=O)=O	x	-2	x	7
Cc1ccc(CN2CCN(CC(=O)NCc3ccccc3)CC2)cc1	53*	1	1	-3
Cc1ncc([N+](=O)[O-])n1CC(=O)Nc1ccc(Cl)cc1	-4	2	1	1
CC(O)Cc1cn([C@@H](CCCCN)C(=O)N2CCNCC2)nn1 (some centres undefined)	-2	-5	2	25*
Cc1nnc(SCC(=O)NC2CCCc3ccccc32)n1-c1ccccc1 (centres undefined)	-7	x	0	83*
Cc1noc(C)c1NC(=O)Nc1ccc2c(c1)CC(=O)N([C@H](C)CO)C[C@H](C)[C@@H](CN(C)S(=O)(=O)c1cccs1)O2	x	-1	x	16
COc1cc(-c2noc(C)c2/C=C/c2ccc(N)cc2)cc(OC)c1OC	-1	-3	43*	x
C[C@H](CO)N1C[C@H](C)[C@H](CN(C)CC2CCOCC2)Oc2cc(C#CC3CC3)ccc2S1(=O)=O	x	-1	x	22*
